Assays:
Experiment in all cases: DAPPL (digital affinity profiling via proximity ligation, sequencing); 10 mM Tris-HCl pH 7.5, 50 mM NaCl, 1 mM DTT, 4% glycerol, room temperature, 30 min; GST-TFs on glutathione beads, 16-mer random dsDNA library, 0.1% formaldehyde crosslink after washing; high values mean tight binding
Settings in all cases: protein: recombinant; tags: N-terminal GST; dsDNA, one strand shown
FLI1 = target: T1, FLI1 (Homo sapiens, UniProt Q01543 1-452)
T1 sequence: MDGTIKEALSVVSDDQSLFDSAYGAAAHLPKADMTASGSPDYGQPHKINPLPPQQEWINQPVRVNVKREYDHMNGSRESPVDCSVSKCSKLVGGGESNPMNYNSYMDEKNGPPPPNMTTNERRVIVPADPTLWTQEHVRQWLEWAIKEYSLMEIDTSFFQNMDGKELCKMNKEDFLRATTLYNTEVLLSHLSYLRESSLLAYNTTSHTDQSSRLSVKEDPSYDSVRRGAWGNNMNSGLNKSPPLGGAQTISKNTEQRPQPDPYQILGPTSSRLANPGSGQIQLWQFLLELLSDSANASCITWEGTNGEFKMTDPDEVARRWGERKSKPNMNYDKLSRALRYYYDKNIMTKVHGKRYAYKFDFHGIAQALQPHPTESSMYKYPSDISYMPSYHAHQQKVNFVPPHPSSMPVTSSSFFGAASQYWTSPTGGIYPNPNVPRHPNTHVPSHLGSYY
How it was run: (§1)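 Human transcription factors carrying a GST fusion were produced in yeast, bound to glutathione beads, tagged with DNA barcodes and pooled together with a tag-only sample. Each pool was held with 200 nmole of a random double-stranded 16-mer DNA library in Tris/NaCl/DTT/glycerol buffer for 30 min at room temperature, then washed, crosslinked in 0.1% formaldehyde, proximity-ligated with BsaI/T4 ligase (1 h, 37 °C), PCR-amplified and sequenced on an Illumina NextSeq500. Binding signal is the read frequency of each hexamer for a given factor divided by its frequency in the tag-only sample.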

ELK1 = target: T2, ELK1 (Homo sapiens, UniProt P19419 1-428)
T2 sequence: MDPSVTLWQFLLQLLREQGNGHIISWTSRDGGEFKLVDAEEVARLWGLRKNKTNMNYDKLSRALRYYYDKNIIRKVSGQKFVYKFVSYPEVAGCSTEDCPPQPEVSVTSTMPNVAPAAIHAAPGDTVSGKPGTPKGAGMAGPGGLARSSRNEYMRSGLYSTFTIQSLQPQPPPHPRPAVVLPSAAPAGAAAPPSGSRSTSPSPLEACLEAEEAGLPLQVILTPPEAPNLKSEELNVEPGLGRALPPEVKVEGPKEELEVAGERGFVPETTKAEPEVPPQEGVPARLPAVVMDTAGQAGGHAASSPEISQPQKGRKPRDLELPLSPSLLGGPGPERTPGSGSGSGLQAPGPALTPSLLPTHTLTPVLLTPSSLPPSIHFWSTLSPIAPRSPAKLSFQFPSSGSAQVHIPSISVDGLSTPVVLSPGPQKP
How it was run: as §1

GABPA = target: T3, GABPA (Homo sapiens, UniProt Q06546 1-454)
T3 sequence: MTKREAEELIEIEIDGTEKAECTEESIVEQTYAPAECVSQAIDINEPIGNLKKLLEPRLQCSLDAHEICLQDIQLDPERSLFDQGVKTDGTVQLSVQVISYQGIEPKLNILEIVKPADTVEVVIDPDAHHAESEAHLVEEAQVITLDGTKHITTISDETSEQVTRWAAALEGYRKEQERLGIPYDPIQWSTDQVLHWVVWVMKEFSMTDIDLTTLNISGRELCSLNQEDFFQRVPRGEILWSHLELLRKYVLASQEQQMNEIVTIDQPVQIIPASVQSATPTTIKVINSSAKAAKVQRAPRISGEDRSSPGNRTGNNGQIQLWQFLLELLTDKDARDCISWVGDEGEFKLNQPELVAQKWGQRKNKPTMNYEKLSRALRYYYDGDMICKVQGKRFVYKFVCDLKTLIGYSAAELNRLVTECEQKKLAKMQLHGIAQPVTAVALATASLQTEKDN
How it was run: as §1

ERG = target: T4, ERG (Homo sapiens, UniProt P11308 1-479)
T4 sequence: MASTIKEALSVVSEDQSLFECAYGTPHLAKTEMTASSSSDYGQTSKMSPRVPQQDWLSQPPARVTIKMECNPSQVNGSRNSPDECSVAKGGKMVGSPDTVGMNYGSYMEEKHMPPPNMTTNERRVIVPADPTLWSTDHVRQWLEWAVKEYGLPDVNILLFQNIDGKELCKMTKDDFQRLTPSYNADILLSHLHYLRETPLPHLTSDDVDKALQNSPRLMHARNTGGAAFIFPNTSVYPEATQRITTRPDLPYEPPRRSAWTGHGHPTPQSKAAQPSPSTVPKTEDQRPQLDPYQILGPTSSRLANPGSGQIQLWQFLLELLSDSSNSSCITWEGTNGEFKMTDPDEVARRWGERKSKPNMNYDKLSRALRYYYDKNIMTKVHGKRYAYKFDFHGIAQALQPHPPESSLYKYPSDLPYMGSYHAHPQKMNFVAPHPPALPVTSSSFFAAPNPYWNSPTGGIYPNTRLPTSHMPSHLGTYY
How it was run: as §1

ELF1 = ELF1 (Homo sapiens, UniProt P32519 1-619)
Chain of ELF1 (P32519 whole entry): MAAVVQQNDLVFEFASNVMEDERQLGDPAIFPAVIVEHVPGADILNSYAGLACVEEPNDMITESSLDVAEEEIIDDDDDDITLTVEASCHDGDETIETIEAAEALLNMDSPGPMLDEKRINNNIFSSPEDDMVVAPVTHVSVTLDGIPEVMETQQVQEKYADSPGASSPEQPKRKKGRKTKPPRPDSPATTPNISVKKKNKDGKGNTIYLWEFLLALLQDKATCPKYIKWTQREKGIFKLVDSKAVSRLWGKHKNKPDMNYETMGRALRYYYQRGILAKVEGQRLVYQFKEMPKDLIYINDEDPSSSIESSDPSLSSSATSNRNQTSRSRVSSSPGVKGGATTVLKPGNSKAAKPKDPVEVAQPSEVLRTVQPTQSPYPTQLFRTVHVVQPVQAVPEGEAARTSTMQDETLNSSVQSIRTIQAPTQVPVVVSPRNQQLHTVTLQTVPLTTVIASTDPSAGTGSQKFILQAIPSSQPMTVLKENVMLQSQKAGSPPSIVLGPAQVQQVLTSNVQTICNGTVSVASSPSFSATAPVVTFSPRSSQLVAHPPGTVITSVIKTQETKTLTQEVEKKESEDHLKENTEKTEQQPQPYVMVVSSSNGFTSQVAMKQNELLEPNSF
How it was run: as §1

EHF = target: T5, EHF (Homo sapiens, UniProt Q9NZC4 1-300)
T5 sequence: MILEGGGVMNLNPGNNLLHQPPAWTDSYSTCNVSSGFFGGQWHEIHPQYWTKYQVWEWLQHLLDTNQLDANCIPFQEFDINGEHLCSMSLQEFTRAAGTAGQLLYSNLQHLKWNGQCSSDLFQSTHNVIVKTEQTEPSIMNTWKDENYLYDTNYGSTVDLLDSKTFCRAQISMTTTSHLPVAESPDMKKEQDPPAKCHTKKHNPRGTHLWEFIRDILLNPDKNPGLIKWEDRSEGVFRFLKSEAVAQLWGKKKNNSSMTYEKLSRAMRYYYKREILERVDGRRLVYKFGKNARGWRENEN
How it was run: as §1

FEV = target: T6, FEV (Homo sapiens, UniProt Q99581 1-238)
T6 sequence: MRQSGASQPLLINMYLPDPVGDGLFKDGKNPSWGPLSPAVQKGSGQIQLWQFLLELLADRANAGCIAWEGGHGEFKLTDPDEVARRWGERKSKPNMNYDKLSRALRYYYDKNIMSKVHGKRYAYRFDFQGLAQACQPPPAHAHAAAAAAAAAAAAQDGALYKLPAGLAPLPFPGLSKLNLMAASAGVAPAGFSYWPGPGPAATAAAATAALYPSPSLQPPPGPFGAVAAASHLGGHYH
How it was run: as §1

SPIC = target: T7, SPIC (Homo sapiens, UniProt Q8N5J4 1-248)
T7 sequence: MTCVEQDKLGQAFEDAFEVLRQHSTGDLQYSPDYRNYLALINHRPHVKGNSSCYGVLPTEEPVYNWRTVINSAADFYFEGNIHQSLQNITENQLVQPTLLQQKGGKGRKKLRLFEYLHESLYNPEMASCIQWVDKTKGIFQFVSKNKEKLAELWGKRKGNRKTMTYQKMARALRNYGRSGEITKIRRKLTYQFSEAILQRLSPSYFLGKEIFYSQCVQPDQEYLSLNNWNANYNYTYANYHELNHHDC
How it was run: as §1

ELF4 = ELF4 (Homo sapiens, UniProt Q99607 1-663)
Chain of ELF4 (Q99607 whole entry): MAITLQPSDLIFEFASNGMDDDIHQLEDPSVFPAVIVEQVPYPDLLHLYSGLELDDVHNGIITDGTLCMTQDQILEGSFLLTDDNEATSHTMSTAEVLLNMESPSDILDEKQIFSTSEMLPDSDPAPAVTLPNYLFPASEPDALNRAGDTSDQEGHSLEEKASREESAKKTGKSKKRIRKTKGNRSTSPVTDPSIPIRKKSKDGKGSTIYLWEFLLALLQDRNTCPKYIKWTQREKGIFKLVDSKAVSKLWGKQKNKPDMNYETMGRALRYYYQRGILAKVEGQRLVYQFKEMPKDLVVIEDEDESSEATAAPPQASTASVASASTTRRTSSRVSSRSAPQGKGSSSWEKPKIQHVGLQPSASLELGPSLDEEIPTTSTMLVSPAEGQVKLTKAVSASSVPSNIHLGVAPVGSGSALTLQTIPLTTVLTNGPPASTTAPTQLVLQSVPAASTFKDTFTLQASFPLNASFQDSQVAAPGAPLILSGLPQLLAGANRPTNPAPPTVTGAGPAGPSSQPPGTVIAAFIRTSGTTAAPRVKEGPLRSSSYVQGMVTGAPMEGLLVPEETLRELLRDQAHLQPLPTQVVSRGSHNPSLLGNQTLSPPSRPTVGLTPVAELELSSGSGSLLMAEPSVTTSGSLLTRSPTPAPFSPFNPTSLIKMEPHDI
How it was run: as §1

In the case of CACACC, the binding signal (FLI1) is reported as 1.07 fold enrichment (6-mer frequency, TF over GST control), the binding signal (ELK1) is reported as 1.07 fold enrichment (6-mer frequency, TF over GST control) and the binding signal (GABPA) is reported as 1.01 fold enrichment (6-mer frequency, TF over GST control). For the same sequence, the binding signal (ERG) was 1.04 fold enrichment (6-mer frequency, TF over GST control), the binding signal (ELF1) was 1.02 fold enrichment (6-mer frequency, TF over GST control) and the binding signal (EHF) was 1.04 fold enrichment (6-mer frequency, TF over GST control). The binding signal (FEV) was 1.07 fold enrichment (6-mer frequency, TF over GST control), the binding signal (SPIC) was 1.09 fold enrichment (6-mer frequency, TF over GST control) and the binding signal (ELF4) was 1.06 fold enrichment (6-mer frequency, TF over GST control).
